Data as given in ChEMBL document CHEMBL3988442, “University of Dundee, Small-Polar-MMV Screening Library” (2021).
For some of these results: Potency and affinity values are given separately.

Key:
Set-up in all cases: scale not given: direction of the effect not stated beside the values
[1] = target: Protein translocase subunit SecA (Escherichia coli (strain K12)) (UniProt P10408); test: Assay to Identify E. coli SecA ATPase Inhibitors; assay type: functional; details: 30 µM
[2] = target: T1, Ubiquitin-activating enzyme e1, putative (Leishmania donovani (strain BPK282A1)) (UniProt E9BSI1); test: Leishmania donovani Ubiquitin Activating Enzyme (LdE1); assay type: functional; details: 30 µM
T1 sequence (whole entry): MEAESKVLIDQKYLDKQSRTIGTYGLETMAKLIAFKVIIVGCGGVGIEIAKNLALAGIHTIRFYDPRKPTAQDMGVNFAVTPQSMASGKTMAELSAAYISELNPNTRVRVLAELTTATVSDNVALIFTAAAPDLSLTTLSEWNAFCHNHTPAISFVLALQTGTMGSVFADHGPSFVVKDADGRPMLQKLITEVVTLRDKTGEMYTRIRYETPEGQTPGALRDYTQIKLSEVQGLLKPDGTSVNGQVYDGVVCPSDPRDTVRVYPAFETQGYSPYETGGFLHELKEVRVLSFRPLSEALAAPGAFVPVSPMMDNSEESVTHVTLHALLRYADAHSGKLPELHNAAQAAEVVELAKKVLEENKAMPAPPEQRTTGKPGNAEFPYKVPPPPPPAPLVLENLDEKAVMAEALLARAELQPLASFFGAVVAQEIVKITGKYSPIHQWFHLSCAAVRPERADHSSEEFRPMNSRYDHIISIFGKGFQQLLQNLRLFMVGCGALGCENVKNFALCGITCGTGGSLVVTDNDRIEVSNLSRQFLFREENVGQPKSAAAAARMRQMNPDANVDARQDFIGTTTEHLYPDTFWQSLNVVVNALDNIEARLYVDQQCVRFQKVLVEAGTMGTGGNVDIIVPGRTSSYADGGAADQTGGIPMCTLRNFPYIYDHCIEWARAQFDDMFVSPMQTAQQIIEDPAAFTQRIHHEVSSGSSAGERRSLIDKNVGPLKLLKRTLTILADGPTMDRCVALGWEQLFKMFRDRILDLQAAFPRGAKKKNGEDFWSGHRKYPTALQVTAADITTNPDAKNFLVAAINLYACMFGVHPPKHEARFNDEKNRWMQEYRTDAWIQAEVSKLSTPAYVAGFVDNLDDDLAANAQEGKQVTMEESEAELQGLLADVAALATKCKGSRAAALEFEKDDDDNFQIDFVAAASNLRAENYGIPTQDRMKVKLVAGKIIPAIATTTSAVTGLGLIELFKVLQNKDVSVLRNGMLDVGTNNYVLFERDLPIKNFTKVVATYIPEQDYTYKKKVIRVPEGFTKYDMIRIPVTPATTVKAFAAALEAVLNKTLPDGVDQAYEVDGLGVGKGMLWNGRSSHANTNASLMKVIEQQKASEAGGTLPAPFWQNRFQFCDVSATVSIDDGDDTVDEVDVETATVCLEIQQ

[3] = target: AMP-activated protein kinase, AMPK (Homo sapiens) (UniProt P54646+O43741+P54619+Q9UGJ0+Q9Y478+Q13131+Q9UGI9); test: AMP-dependent Kinase enzyme assay. An in vitro enzyme assay that detects ADP turnover that is directly proportional to AMPK activity. This uses naive AMPK that is activated during the assay with MK-8722; assay type: functional; details: 30 µM
[4] = target: Sialic acid-binding Ig-like lectin 9 (Homo sapiens) (UniProt Q9Y336); test: Hs-Siglec9 ALPHAscreen SOP 20170721; details: 10 µM
[5] = system: Trypanosoma cruzi; test: Trypanosoma cruzi phosphomannomutase and mannose-1-phosphate guanylyltransferase assay; assay type: functional; details: 10 µM
[6] = target: T2, Arginase-2, mitochondrial (Homo sapiens) (UniProt P78540); test: in vitro enzyme assay to detect the production of urea directly proportional to the activity of Arginase II; assay type: functional; details: 33.3 µM; note: in the data most compounds retested in dose-response had high values
T2 sequence (whole entry): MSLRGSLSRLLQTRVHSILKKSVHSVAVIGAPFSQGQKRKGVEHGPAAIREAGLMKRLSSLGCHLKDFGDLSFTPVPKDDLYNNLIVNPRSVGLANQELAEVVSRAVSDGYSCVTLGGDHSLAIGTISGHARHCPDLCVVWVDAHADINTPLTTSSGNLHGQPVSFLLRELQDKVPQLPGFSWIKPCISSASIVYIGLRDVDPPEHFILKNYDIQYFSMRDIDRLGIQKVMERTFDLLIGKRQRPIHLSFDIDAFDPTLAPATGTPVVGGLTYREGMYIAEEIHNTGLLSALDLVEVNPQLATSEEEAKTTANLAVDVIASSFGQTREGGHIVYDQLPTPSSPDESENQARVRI

[7] = target: T3, Proteasome subunit beta (Trypanosoma cruzi) (UniProt O96673); test: Trypanosoma cruzi proteasome chymotrypsin-like activity (TcProtChymo) assay.; note: in the data most compounds retested in dose-response had high values; assay type: functional; details: 9.37 µM
T3 sequence (whole entry): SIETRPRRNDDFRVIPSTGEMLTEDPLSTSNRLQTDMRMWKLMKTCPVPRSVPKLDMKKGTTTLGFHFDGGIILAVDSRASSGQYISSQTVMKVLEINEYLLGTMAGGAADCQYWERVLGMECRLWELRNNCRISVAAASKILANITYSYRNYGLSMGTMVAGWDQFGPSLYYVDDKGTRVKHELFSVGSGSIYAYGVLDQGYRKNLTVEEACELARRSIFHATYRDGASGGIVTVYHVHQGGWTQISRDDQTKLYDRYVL

[8] = species: Homo sapiens; test: To identify inhibition of the IFN signalling (Jak-Stat) pathway via expression of an eGFP reporter gene under the control of an IFN-stimulated response element (ISRE) containing MxA promoter.; assay type: functional; details: 30 µM
[9] = target: T4, Tyrosyl-tRNA synthetase, putative (Trypanosoma cruzi (strain CL Brener)) (UniProt Q4DSP6); test: Trypanosoma cruzi tyrosyl tRNA synthetase (TcYRS) _High Tyrosine SOP; assay type: functional; details: 30 µM; note: in the data most compounds retested in dose-response had high values
T4 sequence (whole entry): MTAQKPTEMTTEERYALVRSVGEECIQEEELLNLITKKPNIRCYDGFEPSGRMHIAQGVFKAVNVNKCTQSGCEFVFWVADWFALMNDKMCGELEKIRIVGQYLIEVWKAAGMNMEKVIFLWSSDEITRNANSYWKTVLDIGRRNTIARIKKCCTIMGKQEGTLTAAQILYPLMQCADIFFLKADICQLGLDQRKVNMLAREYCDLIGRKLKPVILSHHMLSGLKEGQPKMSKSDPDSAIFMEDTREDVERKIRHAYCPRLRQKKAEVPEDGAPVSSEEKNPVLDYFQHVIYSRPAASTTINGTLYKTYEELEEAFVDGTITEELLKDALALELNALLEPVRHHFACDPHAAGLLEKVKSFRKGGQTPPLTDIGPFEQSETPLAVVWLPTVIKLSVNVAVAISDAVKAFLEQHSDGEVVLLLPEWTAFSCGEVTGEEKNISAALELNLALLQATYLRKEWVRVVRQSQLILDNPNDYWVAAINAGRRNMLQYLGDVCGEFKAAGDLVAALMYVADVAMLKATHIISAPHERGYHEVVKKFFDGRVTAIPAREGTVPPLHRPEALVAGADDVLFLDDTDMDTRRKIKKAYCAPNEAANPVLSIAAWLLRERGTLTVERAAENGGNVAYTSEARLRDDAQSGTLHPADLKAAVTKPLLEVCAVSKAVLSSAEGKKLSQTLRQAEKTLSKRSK

[10] = target: T4, Tyrosyl-tRNA synthetase, putative (Trypanosoma cruzi (strain CL Brener)); test: Trypanosoma cruzi tyrosyl tRNA synthetase (TcYRS) SOP; assay type: functional; details: 30 µM
[11] = target: Chromo domain-containing protein 1 (Saccharomyces cerevisiae (strain ATCC 204508 / S288c) (Baker's yeast)) (UniProt P32657); test: ScCHD-1 Enzyme Inhibition Assay; assay type: functional; details: 30 µM; note: in the data most compounds retested in dose-response had high values
Chromo domain-containing protein 1 (Saccharomyces cerevisiae (strain ATCC 204508 / S288c) (Baker's yeast)), sequence (P32657 whole entry, the tested form may be a part): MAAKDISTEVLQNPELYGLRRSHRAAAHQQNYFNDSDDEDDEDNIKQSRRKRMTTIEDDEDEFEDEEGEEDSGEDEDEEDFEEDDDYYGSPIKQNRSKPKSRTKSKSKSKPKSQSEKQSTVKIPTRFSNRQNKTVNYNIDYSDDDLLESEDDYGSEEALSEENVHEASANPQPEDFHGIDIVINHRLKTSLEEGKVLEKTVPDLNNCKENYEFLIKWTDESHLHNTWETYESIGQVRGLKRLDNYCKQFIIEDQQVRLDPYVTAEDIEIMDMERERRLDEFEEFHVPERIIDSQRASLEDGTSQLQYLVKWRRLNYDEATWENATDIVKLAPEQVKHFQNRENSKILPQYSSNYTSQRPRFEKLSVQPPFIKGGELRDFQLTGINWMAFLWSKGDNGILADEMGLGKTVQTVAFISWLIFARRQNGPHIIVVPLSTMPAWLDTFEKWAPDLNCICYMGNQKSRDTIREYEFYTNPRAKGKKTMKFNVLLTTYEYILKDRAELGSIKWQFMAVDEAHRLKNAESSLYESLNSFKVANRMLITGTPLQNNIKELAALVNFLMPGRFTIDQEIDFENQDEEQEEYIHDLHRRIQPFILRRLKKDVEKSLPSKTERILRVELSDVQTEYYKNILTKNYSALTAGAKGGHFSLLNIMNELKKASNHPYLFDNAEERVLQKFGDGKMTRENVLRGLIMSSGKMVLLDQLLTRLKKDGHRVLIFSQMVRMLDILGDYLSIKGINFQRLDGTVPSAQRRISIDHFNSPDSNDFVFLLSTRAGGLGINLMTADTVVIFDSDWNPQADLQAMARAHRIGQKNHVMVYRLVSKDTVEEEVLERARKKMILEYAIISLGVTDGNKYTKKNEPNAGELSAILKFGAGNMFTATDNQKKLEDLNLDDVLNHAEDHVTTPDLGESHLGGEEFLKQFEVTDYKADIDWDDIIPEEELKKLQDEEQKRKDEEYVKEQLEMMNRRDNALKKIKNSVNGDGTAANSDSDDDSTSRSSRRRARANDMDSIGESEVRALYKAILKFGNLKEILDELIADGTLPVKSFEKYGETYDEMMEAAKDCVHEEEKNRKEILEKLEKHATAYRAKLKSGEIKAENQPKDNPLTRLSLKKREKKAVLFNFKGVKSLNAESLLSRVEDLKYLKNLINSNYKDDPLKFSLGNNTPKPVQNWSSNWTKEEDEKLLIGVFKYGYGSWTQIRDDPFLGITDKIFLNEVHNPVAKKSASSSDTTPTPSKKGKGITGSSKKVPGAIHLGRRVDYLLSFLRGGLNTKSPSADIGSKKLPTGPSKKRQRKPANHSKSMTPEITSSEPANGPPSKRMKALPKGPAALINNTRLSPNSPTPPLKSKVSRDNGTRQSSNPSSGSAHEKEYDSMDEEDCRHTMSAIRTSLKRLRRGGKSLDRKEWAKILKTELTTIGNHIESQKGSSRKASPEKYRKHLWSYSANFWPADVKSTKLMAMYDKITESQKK

Sialic acid-binding Ig-like lectin 9 (Homo sapiens), sequence (Q9Y336 whole entry): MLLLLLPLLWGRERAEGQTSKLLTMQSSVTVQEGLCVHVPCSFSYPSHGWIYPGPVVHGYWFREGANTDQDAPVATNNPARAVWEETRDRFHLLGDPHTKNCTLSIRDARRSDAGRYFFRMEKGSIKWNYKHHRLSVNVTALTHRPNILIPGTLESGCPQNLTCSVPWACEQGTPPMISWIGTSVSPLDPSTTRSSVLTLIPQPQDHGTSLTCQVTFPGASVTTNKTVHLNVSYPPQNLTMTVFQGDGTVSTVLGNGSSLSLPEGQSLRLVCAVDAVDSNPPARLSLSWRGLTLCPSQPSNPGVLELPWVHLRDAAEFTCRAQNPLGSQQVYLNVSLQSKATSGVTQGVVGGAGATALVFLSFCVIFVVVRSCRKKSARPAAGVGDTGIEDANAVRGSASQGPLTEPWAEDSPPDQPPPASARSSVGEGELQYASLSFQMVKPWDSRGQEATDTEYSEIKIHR
Protein translocase subunit SecA (Escherichia coli (strain K12)), sequence (P10408 whole entry): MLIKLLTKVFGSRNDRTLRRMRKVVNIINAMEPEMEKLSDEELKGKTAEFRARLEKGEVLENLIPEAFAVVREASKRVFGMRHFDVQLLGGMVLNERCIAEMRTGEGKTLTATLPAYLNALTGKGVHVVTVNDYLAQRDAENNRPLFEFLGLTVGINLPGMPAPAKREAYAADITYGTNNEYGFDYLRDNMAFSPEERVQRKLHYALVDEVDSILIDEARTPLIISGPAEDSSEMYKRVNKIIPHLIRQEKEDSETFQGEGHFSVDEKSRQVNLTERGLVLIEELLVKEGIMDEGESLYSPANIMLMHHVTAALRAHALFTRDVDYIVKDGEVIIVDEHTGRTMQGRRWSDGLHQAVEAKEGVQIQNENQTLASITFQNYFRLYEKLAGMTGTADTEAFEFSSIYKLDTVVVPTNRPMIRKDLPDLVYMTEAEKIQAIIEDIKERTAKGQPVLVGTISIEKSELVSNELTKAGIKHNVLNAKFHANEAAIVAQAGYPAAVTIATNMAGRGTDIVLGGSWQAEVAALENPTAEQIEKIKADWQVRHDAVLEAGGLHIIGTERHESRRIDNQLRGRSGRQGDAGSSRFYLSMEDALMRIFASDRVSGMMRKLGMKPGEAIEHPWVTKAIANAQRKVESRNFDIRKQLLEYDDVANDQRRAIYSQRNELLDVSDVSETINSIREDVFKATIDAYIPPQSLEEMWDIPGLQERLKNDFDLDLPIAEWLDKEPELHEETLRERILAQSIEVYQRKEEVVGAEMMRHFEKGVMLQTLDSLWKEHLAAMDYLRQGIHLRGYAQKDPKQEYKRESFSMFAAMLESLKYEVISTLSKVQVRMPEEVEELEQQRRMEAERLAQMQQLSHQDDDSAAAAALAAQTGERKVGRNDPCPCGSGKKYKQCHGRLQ

Row | SMILES | Percent Effect [1] | Percent Effect [2] | Percent Effect [3] | Percent Effect [4] | Percent Effect [5] | Percent Effect [6] | Percent Effect [7] | Percent Effect [8] | Percent Effect [9] | Percent Effect [10] | Percent Effect [11]
1 | CC(C)c1noc(CN2CCC3(CCCO3)CCC2=O)n1 (configuration not stated) | -8.4% | 2.67% | 0.336% | -1.54% | -3.8% | -0.521% | 2.27% | 25.6% | 1.64% | 6.17% | -6.74%
2 | N#CC1(C(=O)N2CCN(Cc3cscn3)CC2)CCCC1 | -4.16% | 10.1% | -7.12% | -4.28% | -8.78% | 2.66% | 3.19% | 29.4% | 0.493% | 1.27% | -7.41%
3 | CS(=O)(=O)N1CCC(Oc2cnccn2)CC1 | -2.51% | 10.4% | -2.43% | 6.29% | 2.46% | 1.94% | 14.1% | 7.55% | 4.23% | 11.5% | -8.42%
4 | COCCN(C)CCN1CC2(CCN(C3CCCOC3)CC2)OC1=O (configuration not stated) | -2.07% | 20.8% | -4.24% | 3.41% | 0.295% | -11% | 16.5% | 11.4% | 3.23% | 18.5% | -6.77%
5 | Cc1cc(C)nc(N2Cc3cnn(Cc4ccc(F)cc4)c3C2)n1 | -6.24% | -2.67% | 1.55% | -0.223% | -7.5% | -2.6% | 10.6% | 33.6% | -6.01% | -6.17% | -5.39%
6 | O=C(c1ccc(-n2ccnc2)nc1)N1CCCC(n2cccn2)C1 (configuration not stated) | -0.548% | 7.89% | -2.37% | 3.05% | -2.63% | 7.28% | -0.501% | 15.7% | 5.39% | 9.76% | 0.587%
7 | Cn1c(C(F)(F)F)nn(CCNC(=O)CSCc2ccccc2)c1=O | -3.49% | 8.22% | 2.99% | 4.38% | 4.7% | 5% | 4.79% | 14.2% | 4.3% | 15% | -4.6%
8 | CN(Cc1ccccn1)C1COC2(CCN(Cc3cccnc3)CC2)C1 (configuration not stated) | -2.78% | 16% | -2.32% | -9.58% | 4.72% | 49.2% | 12.1% | 17.1% | 5.32% | 16.7% | -7.71%
9 | CC(C)c1nc2c(n1C)CCN(CC(=O)Nc1nccs1)C2 | -4.97% | 15.6% | 1.78% | -4.17% | -0.686% | 3.58% | 15.3% | -3.14% | 9.52% | 21.2% | -18%
10 | COc1ccc(COCC(O)CNC(=O)c2cc(C)cc(C)c2)cc1 (configuration not stated) | -3.84% | 13.9% | 0.387% | -0.514% | 0.718% | -4.09% | 9.95% | 9.63% | 4.17% | 17.7% | -15.9%
11 | CS(=O)(=O)c1ccc(NC(=O)N2CCc3sccc3C2)cn1 | -2.17% | 10.8% | 4.69% | -4.04% | -3.71% | 1.67% | 18.3% | 63.4% | 5.94% | 11% | 13.6%
12 | Cc1csc(N2CCCN(C(=O)C(C(C)C)n3cncn3)CC2)n1 (configuration not stated) | -1.03% | 13.5% | 0.997% | -3.98% | -5.29% | 3.51% | 10.9% | 19.3% | 6.93% | 15.8% | -2.71%
13 | O=C(NCc1ccco1)[C@H]1C[C@H]2OCC[C@H]2N(C(=O)c2ccncc2)C1 | -2.12% | -2.67% | 11.1% | 21.8% | 0.193% | -50% | 7.18% | -21.2% | 3.12% | 2.5% | -1.86%
14 | CC(C)(C)OC(=O)CNC(=O)CCc1nnc(-c2ccsc2)o1 | -5.71% | 5.2% | 2.21% | 5.6% | -0.688% | 24.8% | 16.1% | 6.67% | 3.23% | 3.7% | -0.78%
15 | O=C(Cc1cccnc1)N1CCC2(CC1)CCN(C1CCOCC1)C2 | -5.91% | 0% | 0.681% | -0.504% | -1.67% | -2.76% | 1.83% | 15.5% | 1.07% | -1.24% | 1.45%
16 | CC(NC(=O)N1CCCN(Cc2cccs2)CC1)c1cccnc1 (configuration not stated) | -0.761% | 18.4% | -1.54% | -0.0672% | 5.64% | 10.3% | 8.02% | -11.5% | 5.39% | 21.9% | -12%
17 | O=C1[C@H]2CN(c3ncccn3)C[C@H]2CN1Cc1ccncc1 | -4.5% | -2.7% | 1.46% | -4.76% | -2.34% | -0.417% | 3.97% | -1.92% | 3.96% | -3.66% | -3.35%
